Screen size: about 48,000 compounds; about 13,000 (27%) showed an effect of 50% or more. This is one part of the list.
tested on: Wolbachia pipientis; assay: Anti-Wolbachia Cell-Based Screen; format: functional; set-up: scale not given: in the data most compounds retested in dose-response had high values; settings: 5 µM

Structure (SMILES) | Percent Effect [%]
CCN1CCN(C(=O)NCc2cc[nH]n2)CC1 | 108.7
Cc1cc(C(=O)N2CCCCC2C)ccc1NC(=O)N1CCOCC1 (stereo unspecified) | 99.93
Cn1c2c(c(=O)n1C)CN(C(=O)c1cnccn1)CCC2 | 106.7
CC1CN(C(=O)c2ccnc(OCCN(C)C)c2)c2ccccc21 (stereo unspecified) | 5.142
COc1ccc(CCCC(=O)N2CCCC(n3cccn3)C2)cc1 (stereo unspecified) | 8.149
Cc1nn(C)c(Oc2cccc(F)c2)c1NC(=O)C1CCOCC1 | 12.99
O=C(NCCc1ccncc1)c1cccnc1OCC(F)(F)F | 113.2
Cc1nn(C)c(C)c1CC(=O)N1CCC(N(C)c2cccnn2)CC1 | -21.95
O=C(NCc1ccco1)[C@@H]1C[C@H]2OCC[C@H]2N(c2ncc(F)cn2)C1 | 12.25
CCN1CC2(CCN(C(=O)C(C)Oc3ccc(F)cc3Cl)CC2)CC1=O (stereo unspecified) | -0.3825
Cc1cnn(C2CCCN(C(=O)C3=NN(C)C(=O)CC3)C2)c1 (stereo unspecified) | 5.956
CN(C(=O)CCNC(=O)C1COc2ccccc21)c1ccccc1 (stereo unspecified) | 1.32
Cc1noc(CCNC(=O)C2CSCN2C(=O)C2CCCC2)n1 (stereo unspecified) | 1.723
O=C(N[C@@H]1CN(CCc2ccc(F)cc2)C[C@H]1O)c1cscn1 | 115.2
NC(=O)CCN(C(=O)c1cccc2c1OCO2)c1ccccc1 | 16.64
COCCNC(=O)[C@H]1C[C@@H]2CCN(c3ncccn3)C[C@H]2O1.O=C(O)C(F)(F)F | 108.2
CC(=O)N1CCN(c2ccccc2CNc2ccc3[nH]ncc3c2)CC1 | -1.242
O=C(O)C(F)(F)F.c1nc2c(c(C3CC3)n1)CCN(Cc1ccc3c(c1)OCO3)CC2 | -14.88
CC(=O)N1CCC(c2ccnc(Nc3cncnc3)n2)CC1 | 88.64
O=C(O)C(F)(F)F.O=C(O)C(F)(F)F.c1cc(CN2CCC3(CCOCC3COCC3CC3)CC2)ccn1 (stereo unspecified) | -8.349
Cc1nc(NC(=O)N2CCCC(C(F)(F)F)C2)nn1C (stereo unspecified) | -33.51
CC(CO)N1CCN(C(=O)OC(C)(C)C)CC1 (stereo unspecified) | -0.0103
c1ncn(CC2CN(CC3CCCCC3)CCO2)n1 (stereo unspecified) | 107.8
Cc1cccc(CN2CCN(C(=O)c3cc(Cl)c[nH]c3=O)CC2)c1 | -10.72
COCc1noc(C2(c3ccc(Cl)cc3)CCOCC2)n1 | 0.3658
CCN(CC)Cc1ccc(C(=O)N2CCN(CC(C)O)CC2)cc1 (stereo unspecified) | -1.675

Structure (SMILES) | Percent Effect [%]
COCc1noc(-c2ccc(N3CCCC3c3ccc(F)cc3)nc2)n1 (stereo unspecified) | 17.95
CC(C)CN1C[C@@H]2CN(S(=O)(=O)c3cccs3)C[C@@H]2C1=O | -12.36
Cc1ccc2oc(N3CCN(CC(=O)NC(C)C)CC3)nc2c1 | 0.7244
CC(C)NC(=O)N1CCCC2(CCCCN2)C1 (stereo unspecified) | -45.21
c1cnn(CC2CCCCN2Cc2cn3ccsc3n2)c1 (stereo unspecified) | 2.763
CCC(CNC(C)=O)(OC)c1ccccc1 (stereo unspecified) | -7.237
Cc1n[nH]c(C2CN(Cc3csc(C4CC4)n3)CCO2)n1 (stereo unspecified) | -12.76
C=C(C)COc1ccccc1C(=O)N(C)C(C)c1c(C)n[nH]c1C (stereo unspecified) | -35.55
O=C(COC[C@@H]1CC[C@H]2[C@H](CCN2Cc2ccco2)O1)N1CCCC1 | 94.38
CN(C)c1nccc(N2CCO[C@H]3CN(Cc4nccn4C)C[C@H]32)n1.O=C(O)C(F)(F)F | 90.41
CS(=O)(=O)CCCC(=O)Nc1cc(-c2cccc(F)c2F)n[nH]1 | 87.07
Cl.Cl.Cn1cc(CN2CCc3c(CNC(=O)C4CC4)cncc3C2)cn1 | -6.421
Cc1ccc(CCNC(=O)N2CCCC(Cc3nccn3C)C2)cn1 (stereo unspecified) | -1.285
Cn1ccnc1CN1CCCN(C(=O)c2ccc3c(c2)OCO3)CC1 | 100.5
CC(NC(=O)NCc1ccc(Cl)s1)c1ccccn1 (stereo unspecified) | 3.359
COc1ccc(C(C)Nc2ncc(C(N)=O)cc2Cl)c(OC)c1 (stereo unspecified) | 7.521
CC(C)[C@@H]1CN(Cc2cnc3c(S(C)(=O)=O)cnn3c2)C[C@H]1N(C)C | -1.352
CC[C@H]1COCCN1C(=O)c1cnc(-c2ccccc2)nc1C | -84.76
COC(=O)CCNC(=O)c1c[nH]cc1-c1ccccc1OC | 1.896
CC(=O)NC1(C(=O)N2CCCN(c3cccnn3)CC2)CCCCC1 | 1.939
CC(=O)Nc1nc(CN2CCCC2c2cnn(C)c2)cs1 (stereo unspecified) | -2.623
CN(CCc1ccccc1)C1CCCN(Cc2nccn2C)C1 (stereo unspecified) | -2.668
CCN(CC)Cc1nc(Cc2cccc(C(F)(F)F)c2)no1 | 107.6
O=C(O)C(F)(F)F.c1cc(CN2Cc3nnn(CC4CC4)c3C(COCC3CC3)C2)co1 (stereo unspecified) | 1.787
COc1cccc2c1OCC(C(=O)N1CCC(N3CCSCC3)CC1)C2 (stereo unspecified) | -10.16
Cn1cc(CCCN2CCN(C(=O)c3cccc(O)c3)CC2)cn1 | -1.766

Structure (SMILES) | Percent Effect [%]
COc1nn(C)c2c1CCCN(S(=O)(=O)c1cccc(C)c1)C2 | 0.0765
CN(C)C(=O)CO[C@H]1CO[C@@]2(CCN(Cc3ccsc3)C2)C1.O=C(O)C(F)(F)F | -11.41
CCNc1nc(-c2cccnc2)c(-c2ccnc(N3CCCC3)n2)s1 | 59.83
Cc1cccc(NC(=O)CN(C)C(=O)c2ccc(-n3cccc3)nc2)n1 | 6.082
Cc1ccc(F)c2c1CCCN2CC(=O)NC1CCS(=O)(=O)C1 (stereo unspecified) | 90.32
O=C(c1ccc(F)c(F)c1)N1CCCSCC1CN1CCCC1 (stereo unspecified) | 1.047
COc1ccc(Cl)cc1NC(=O)CCNc1ccc(C#N)cn1 | -1.327
COC(=O)Nc1cccc(C(=O)N(C)Cc2cccc(O)c2)c1 | 89.16
CNc1cc(C2CCCN2C(=O)c2ccc(=O)[nH]n2)ccn1.O=CO (stereo unspecified) | 167.7
CN(Cc1ccc(F)cc1)C(=O)NCc1nnc2n1CCC2 | 105
Cc1cc(C)n2ncc(CN3CCC(n4cc(CCO)nn4)CC3)c2n1 | 4.389
O=C(NCC1CCOC1)c1csc(-c2cccc(Cl)c2)n1 (stereo unspecified) | 7.495
COc1cccc(CNC(=O)c2nc3c(o2)CN(C(=O)N(C)C)C3)c1 | -21.04
COCC(=O)N1CC(c2ccnc(Nc3cc(C(F)(F)F)ccn3)n2)C1 | 171.1
Cc1nc(CN(C)C2CCN(Cc3ccno3)C2)no1 (stereo unspecified) | 0.1776
CS(=O)(=O)NC[C@H]1OC[C@@H]2CCN(C(=O)c3cccnc3)C[C@@H]21 | -2.955
CC1c2ncc(COc3cccnc3)n2CCN1Cc1ccco1 (stereo unspecified) | 103.4
Cc1cccnc1N1CCN(C(=O)CCc2cn3ccccc3n2)CC1 | -2.508
Cc1onc(N)c1S(=O)(=O)N1CCCCC1C (stereo unspecified) | -5.745
CNS(=O)(=O)c1ccc(C(=O)NCCc2ccccn2)cc1 | -0.4969
CC(NS(C)(=O)=O)C(=O)N(C)Cc1csc(-c2cccs2)n1 (stereo unspecified) | -6.188
CN1Cc2ccccc2CC2(CCN(Cc3nccn3C)CC2)C1=O | 94.48
COc1ccc2c(c1)OCC(Cc1ccc(C)nc1N)C2 (stereo unspecified) | 95.38
Cc1noc(-c2ccc(N3CCC[C@H]3CO)nc2)n1 | 4.962
O=C1N(c2cccc(Cl)c2)Cc2nc(=O)[nH]n21 | -8.298
CC(C)c1cc(NC2CCN(C(=O)N3CCCC3)CC2)ncn1 | -23.56

Structure (SMILES) | Percent Effect [%]
Cc1noc(C)c1CN1CCc2ncnc(-c3ccoc3)c2CC1.O=C(O)C(F)(F)F | 108.1
Cc1nn(C)c(N2CCOCC2)c1CNCC1CCCN1C (stereo unspecified) | -4.188
O=C(Cn1nc2c(cc1=O)CCCC2)NC(C(=O)O)c1ccccc1 (stereo unspecified) | 110.7
CS(=O)(=O)N1CCO[C@@H]2CN(C(=O)c3cccnc3)C[C@@H]2C1 | 94.69
CCc1cc(N2CCC(NC(=O)CCC3CCCO3)CC2)ncn1 (stereo unspecified) | -4.201
CC(=O)c1cccc(S(=O)(=O)N2CCC(c3n[nH]c(C)n3)CC2)c1 | -14.04
O=C(CCC1CCN(C(=O)c2cc[nH]c2)CC1)NCc1cccc(Cl)c1 | 14.78
O=S(=O)(Nc1cnn(C2CCOCC2)c1)c1ccc(F)c(F)c1 | -11.58
CC(C)Oc1ccc(C(=O)NCc2ccnc(N3CCCC3)c2)cn1 | 1.854
CCS(=O)(=O)N1CCCC2(CCCN2C(=O)c2cscn2)C1 (stereo unspecified) | -8.968
COc1cnc(C2(O)CCN(C(=O)c3cccnc3)CC2)c(OC)n1 | 2.765
Cc1cc(C(=O)NC2CC(=O)N(C(C)C)C2=O)c(C)n1C(C)C (stereo unspecified) | -25.95
COC(=O)CN(C(=O)c1ccc(Cl)cn1)c1cccc(F)c1 | -0.7063
O=C(C[C@@H]1COC[C@H]2CN(Cc3ccc(F)cc3)C[C@@H]12)N1CCCCO1.O=C(O)C(F)(F)F | 6.294
CN(Cc1ccco1)C1CCC12CCN(C(=O)c1ccncc1)CC2 (stereo unspecified) | -36.28
CC(C)Cc1noc(CN(C)c2cc(N(C)C)ncn2)n1 | 110.5
CC(C)Cn1cncc1CNC(=O)c1cccc(CC2CCNCC2)c1 | 4.276
O=C(N[C@@H]1CN(Cc2c[nH]nc2-c2ccccc2)C[C@H]1O)c1cc[nH]n1 | 121.8
COc1ccc(CN[C@@H]2CO[C@H](CNC(=O)NC(C)C)[C@H]2O)cc1 | 1.543
CCN1CCCC(C)(C(=O)NCCc2nnc(C)[nH]2)C1 (stereo unspecified) | 0.7717
Cc1nn(C)c(C)c1C1CCCN1c1ncnc2[nH]ccc12 (stereo unspecified) | 1.551
Cc1ccc(F)c(NC(=O)CCC(=O)N(C)Cc2cc(C3CC3)[nH]n2)c1 | -39.88
CC(=O)N[C@@H]1Cc2ccccc2[C@H]1Nc1nnc(C2CC2)o1 | -5.354
